Among all 5,500 compounds or so, about 2,000 (36%) were called active. About 18% were inconclusive and are not listed. Cut-off read from the data, not from the text of the source: active = normalized growth mostly below about 0.91 (no sharp cut-off); inconclusive = no clear call, values can overlap the other calls; inactive = mostly above about 0.92. The list shows a part of the results.
Assay: chemical genetic growth profiling, strain panel (AID 1159580);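 note: tested at 20 µM; growth read once vehicle control cultures reached saturation at 30 °C; 1 = growth at the plate median or of vehicle wells; lower values mean less growth of the strain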
Details: growth OD
[1] = S. cerevisiae deletion strains, locus YAL013W, strain DEP1, active compounds read low
[2] = S. cerevisiae deletion strains, locus YBR229C, strain ROT2, active compounds read low
[3] = S. cerevisiae deletion strains, locus YCL061C, strain MRC1, active compounds read low
[4] = S. cerevisiae deletion strains, locus YDL101C, strain DUN1, active compounds read low
[5] = S. cerevisiae deletion strains, locus YDR150W, strain NUM1, active compounds read low
[6] = S. cerevisiae deletion strains, locus YEL061C, strain CIN8, active compounds read low
[7] = S. cerevisiae deletion strains, locus YGR078C, strain PAC10, active compounds read low
[8] = S. cerevisiae deletion strains, locus YHR030C, strain SLT2, active compounds read low
[9] = S. cerevisiae deletion strains, locus YHR087W, strain rtc3, active compounds read low
[10] = S. cerevisiae deletion strains, locus YJL187C, strain SWE1, active compounds read low
[11] = S. cerevisiae deletion strains, locus YJR043C, strain POL32, active compounds read low
[12] = S. cerevisiae deletion strains, locus YJR075W, strain HOC1, active compounds read low
[13] = S. cerevisiae deletion strains, locus YLR039C, strain RIC1, active compounds read low
[14] = S. cerevisiae deletion strains, locus YLR058C, strain SHM2 (second series), active compounds read low
[15] = S. cerevisiae deletion strains, locus YLR085C, strain ARP6, active compounds read low
[16] = S. cerevisiae deletion strains, locus YLR262C, strain YPT6, active compounds read low
[17] = S. cerevisiae deletion strains, locus YML094W, strain GIM5, active compounds read low
[18] = S. cerevisiae deletion strains, locus YMR219W, strain ESC1, active compounds read low
[19] = S. cerevisiae deletion strains, locus YMR263W, strain SAP30, active compounds read low
[20] = S. cerevisiae deletion strains, locus YNL153C, strain GIM3, active compounds read low
[21] = S. cerevisiae deletion strains, locus YNL298W, strain CLA4 (second series), active compounds read low
[22] = S. cerevisiae deletion strains, locus YNL322C, strain KRE1, active compounds read low
[23] = S. cerevisiae deletion strains, locus YNR030W, strain Alg12, active compounds read low
[24] = S. cerevisiae deletion strains, locus YOL006C, strain TOP1, active compounds read low
[25] = S. cerevisiae deletion strains, locus YPL055C, strain LGE1, active compounds read low
[26] = S. cerevisiae deletion strains, locus YPL241C, strain CIN2, active compounds read low
[27] = S. cerevisiae deletion strains, locus YPR135W, strain CTF4, active compounds read low
[28] = S. cerevisiae strains, strain wild type, active compounds read low

Measured: normalized growth

O=[N+]([O-])c1cc(Cl)c(Sc2ccccc2)cc1Sc1ccccc1
inactive: [1] 0.995 | [2] 0.999 | [3] 0.974 | [4] 1.01 | [5] 0.983 | [6] 0.998 | [7] 0.999 | [8] 0.922 | [9] 0.998 | [10] 1.03 | [11] 0.992 | [12] 0.994 | [13] 0.998 | [14] 0.992 | [15] 1.03 | [16] 0.909 | [17] 1.03 | [18] 1.01 | [19] 1.01 | [20] 0.993 | [21] 1.01 | [22] 1.01 | [23] 0.977 | [24] 0.998 | [25] 1.01 | [26] 1.01 | [27] 0.925 | [28] 1.01

O=C(O)c1ccccc1Sc1c(C(=O)O)cc([N+](=O)[O-])cc1[N+](=O)[O-]
inactive: [1] 1.01 | [2] 1.01 | [4] 1.02 | S. cerevisiae deletion strains, locus YDL134C, strain PPH21, active compounds read low 0.976 | [5] 0.988 | [6] 0.994 | [7] 1.01 | [8] 1.01 | [9] 0.993 | [11] 1 | [12] 1 | [13] 1 | [14] 0.994 | [15] 0.989 | [16] 0.984 | [17] 1.08 | [18] 1.01 | [19] 0.994 | [20] 1.03 | [21] 0.964 | [22] 1.02 | [23] 1.01 | [25] 1.02 | [26] 1.08 | [27] 1.09

CC(=O)c1ccc(Sc2ccccn2)c([N+](=O)[O-])c1
inactive: [1] 0.996 | [2] 1 | [3] 1.02 | [4] 1.01 | [5] 0.985 | [6] 0.974 | [7] 0.986 | [8] 0.71 | [9] 1.01 | [10] 0.98 | [11] 1.01 | [12] 0.973 | S. cerevisiae deletion strains, locus YKL190W, strain CNB1, active compounds read low 0.997 | [13] 0.849 | [14] 0.991 | [15] 0.835 | [16] 0.822 | [17] 0.983 | [18] 0.983 | [19] 0.993 | S. cerevisiae deletion strains, locus YMR307W, strain GAS1, active compounds read low 1.04 | S. cerevisiae deletion strains, locus YNL128W, strain TEP1, active compounds read low 0.967 | [20] 0.98 | [21] 0.934 | [22] 0.966 | [23] 0.99 | [24] 0.747 | [25] 0.976 | [26] 1.01 | [27] 0.927 | [28] 0.984

O=[N+]([O-])c1ccc(Sc2ccccc2)cc1O
inactive: S. cerevisiae deletion strains, locus YAR019C, strain CDC15, active compounds read low 0.915 | S. cerevisiae deletion strains, locus YBL105C, strain PKC1, active compounds read low 0.925 | S. cerevisiae deletion strains, locus YBR135W, strain CKS1, active compounds read low 0.927 | S. cerevisiae deletion strains, locus YBR136W, strain MEC1, active compounds read low 0.924 | S. cerevisiae deletion strains, locus YBR160W, strain CDC28, active compounds read low 0.929 | S. cerevisiae deletion strains, locus YDL017W, strain CDC7, active compounds read low 0.929 | S. cerevisiae deletion strains, locus YDL028C, strain MPS1, active compounds read low 0.931 | [4] 0.914 | S. cerevisiae deletion strains, locus YDL108W, strain KIN28, active compounds read low 0.927 | S. cerevisiae deletion strains, locus YDL132W, strain cdc53, active compounds read low 0.909 | S. cerevisiae deletion strains, locus YDL214C, strain PRR2, active compounds read low 0.823 | S. cerevisiae deletion strains, locus YDR052C, strain DBF4, active compounds read low 0.943 | S. cerevisiae deletion strains, locus YDR054C, strain cdc34, active compounds read low 0.899 | S. cerevisiae deletion strains, locus YDR226W, strain ADK1, active compounds read low 0.958 | S. cerevisiae deletion strains, locus YDR477W, strain SNF1, active compounds read low 0.844 | S. cerevisiae deletion strains, locus YER123W, strain YCK3, active compounds read low 0.78 | S. cerevisiae deletion strains, locus YER133W, strain GLC7, active compounds read low 0.831 | S. cerevisiae deletion strains, locus YFL009W, strain cdc4, active compounds read low 0.91 | S. cerevisiae deletion strains, locus YFL029C, strain CAK1, active compounds read low 0.928 | S. cerevisiae deletion strains, locus YFR003C, strain YPI1, active compounds read low 0.928 | S. cerevisiae deletion strains, locus YFR019W, strain FAB1, active compounds read low 0.895 | S. cerevisiae deletion strains, locus YFR028C, strain CDC14, active compounds read low 0.959 | S. cerevisiae deletion strains, locus YGR040W, strain KSS1, active compounds read low 0.84 | S. cerevisiae deletion strains, locus YGR052W, strain FMP48, active compounds read low 0.817 | S. cerevisiae deletion strains, locus YGR092W, strain DBF2, active compounds read low 0.709 | [8] 0.904 | S. cerevisiae deletion strains, locus YHR079C, strain IRE1, active compounds read low 0.812 | S. cerevisiae deletion strains, locus YHR082C, strain KSP1, active compounds read low 0.838 | S. cerevisiae deletion strains, locus YHR205W, strain SCH9, active compounds read low 0.864 | S. cerevisiae deletion strains, locus YIL147C, strain SLN1, active compounds read low 0.923 | S. cerevisiae deletion strains, locus YJL095W, strain BCK1, active compounds read low 0.806 | S. cerevisiae deletion strains, locus YJL128C, strain PBS2, active compounds read low 0.843 | S. cerevisiae deletion strains, locus YJL157C, strain FAR1, active compounds read low 0.796 | S. cerevisiae deletion strains, locus YJR016C, strain ILV3, active compounds read low 0.913 | S. cerevisiae deletion strains, locus YJR066W, strain TOR1 (second series), active compounds read low 0.834 | S. cerevisiae deletion strains, locus YJR066W, strain TOR1, active compounds read low 0.827 | S. cerevisiae deletion strains, locus YKL048C, strain ELM1, active compounds read low 0.878 | S. cerevisiae deletion strains, locus YKL067W, strain YNK1, active compounds read low 0.821 | S. cerevisiae deletion strains, locus YKL101W, strain HSL1, active compounds read low 0.862 | S. cerevisiae deletion strains, locus YKL193C, strain SDS22, active compounds read low 0.921 | S. cerevisiae deletion strains, locus YKL203C, strain TOR2, active compounds read low 0.871 | S. cerevisiae deletion strains, locus YLR133W, strain CKI1, active compounds read low 0.85 | S. cerevisiae deletion strains, locus YLR403W, strain SFP1, active compounds read low 0.8 | S. cerevisiae deletion strains, locus YML070W, strain DAK1, active compounds read low 0.824 | S. cerevisiae deletion strains, locus YMR001C, strain CDC5, active compounds read low 0.919 | S. cerevisiae deletion strains, locus YMR205C, strain PFK2 (second series), active compounds read low 0.824 | S. cerevisiae deletion strains, locus YMR277W, strain FCP1, active compounds read low 0.917 | S. cerevisiae deletion strains, locus YNL006W, strain LST8, active compounds read low 0.925 | S. cerevisiae deletion strains, locus YNL020C, strain ARK1, active compounds read low 0.837 | S. cerevisiae deletion strains, locus YNL161W, strain CBK1, active compounds read low 0.922 | S. cerevisiae deletion strains, locus YNL183C, strain NPR1, active compounds read low 0.828 | S. cerevisiae deletion strains, locus YNL207W, strain RIO2, active compounds read low 0.912 | S. cerevisiae deletion strains, locus YNL222W, strain SSU72, active compounds read low 0.924 | S. cerevisiae deletion strains, locus YNL307C, strain MCK1 (second series), active compounds read low 0.836 | S. cerevisiae deletion strains, locus YOL078W, strain AVO1, active compounds read low 0.903 | S. cerevisiae deletion strains, locus YOL136C, strain PFK27, active compounds read low 0.816 | S. cerevisiae deletion strains, locus YOR061W, strain CKA2, active compounds read low 0.817 | S. cerevisiae deletion strains, locus YOR119C, strain RIO1, active compounds read low 0.892 | S. cerevisiae deletion strains, locus YOR231W, strain MKK1, active compounds read low 0.806 | S. cerevisiae deletion strains, locus YOR329C, strain SCD5, active compounds read low 0.92 | S. cerevisiae deletion strains, locus YPL031C, strain PHO85, active compounds read low 0.807 | S. cerevisiae deletion strains, locus YPL153C, strain RAD53, active compounds read low 0.828 | S. cerevisiae deletion strains, locus YPL204W, strain HRR25, active compounds read low 0.798 | S. cerevisiae deletion strains, locus YPL209C, strain IPL1, active compounds read low 0.923 | S. cerevisiae deletion strains, locus YPL256C, strain CLN2, active compounds read low 0.895 | S. cerevisiae deletion strains, locus YPR025C, strain CCL1, active compounds read low 0.924 | S. cerevisiae deletion strains, locus YPR111W, strain DBF20, active compounds read low 0.89 | S. cerevisiae deletion strains, strain NNK1, active compounds read low 0.892 | S. cerevisiae deletion strains, strain TSCII, active compounds read low 0.906
active: S. cerevisiae deletion strains, locus YLR113W, strain HOG1, active compounds read low 0.736 | S. cerevisiae deletion strains, locus YPR106W, strain ISR1, active compounds read low 0.875

Source: PubChem BioAssay AID1159580 (chemical genetic matrix, 2015)
